The results in this text go back to ChEMBL document CHEMBL2218924, “A broad activity screen in support of a chemogenomic map for kinase signalling research and drug discovery” (Biochem J, 2013).

Assay [1] has as its target T1, Ephrin type-A receptor 3 (Homo sapiens) (UniProt P29320).
T1 sequence (whole entry): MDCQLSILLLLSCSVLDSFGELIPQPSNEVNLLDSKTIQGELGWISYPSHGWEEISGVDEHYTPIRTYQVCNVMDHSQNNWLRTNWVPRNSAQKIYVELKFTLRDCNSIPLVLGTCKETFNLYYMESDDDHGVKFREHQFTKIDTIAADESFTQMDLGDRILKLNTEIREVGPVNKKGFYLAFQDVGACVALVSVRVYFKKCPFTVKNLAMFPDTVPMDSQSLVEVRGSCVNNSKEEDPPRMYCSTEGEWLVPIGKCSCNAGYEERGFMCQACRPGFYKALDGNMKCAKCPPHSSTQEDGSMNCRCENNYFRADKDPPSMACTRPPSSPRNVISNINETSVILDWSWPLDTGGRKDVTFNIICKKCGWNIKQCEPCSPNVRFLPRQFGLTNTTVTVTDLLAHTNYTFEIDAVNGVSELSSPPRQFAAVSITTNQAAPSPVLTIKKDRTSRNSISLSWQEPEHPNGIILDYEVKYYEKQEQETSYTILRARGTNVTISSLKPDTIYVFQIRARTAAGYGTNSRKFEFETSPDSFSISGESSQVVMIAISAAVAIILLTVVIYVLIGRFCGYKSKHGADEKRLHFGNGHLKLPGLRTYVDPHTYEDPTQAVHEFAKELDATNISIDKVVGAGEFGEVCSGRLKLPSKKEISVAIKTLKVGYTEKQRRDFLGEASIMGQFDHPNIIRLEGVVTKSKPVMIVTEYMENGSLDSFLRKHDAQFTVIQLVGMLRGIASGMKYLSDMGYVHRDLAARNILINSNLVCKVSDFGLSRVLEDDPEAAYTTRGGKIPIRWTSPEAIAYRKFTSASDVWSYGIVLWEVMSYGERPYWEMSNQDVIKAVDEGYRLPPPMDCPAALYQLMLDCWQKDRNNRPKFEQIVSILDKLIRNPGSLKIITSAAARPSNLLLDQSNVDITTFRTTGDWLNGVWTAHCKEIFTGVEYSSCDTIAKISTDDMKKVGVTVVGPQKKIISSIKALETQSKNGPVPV
The note with it: at 10 µM.

Assay [2] has as its target Ephrin type-A receptor 4 (Homo sapiens) (UniProt P54764). The note with it: at 1 µM.
The target is the same in assay [3]. The settings on record: at 10 µM.
The target in assay [4] is Ephrin type-A receptor 5 (Homo sapiens) (UniProt P54756). The settings on record: at 1 µM.
Ephrin type-A receptor 5 (Homo sapiens), sequence (P54756 whole entry): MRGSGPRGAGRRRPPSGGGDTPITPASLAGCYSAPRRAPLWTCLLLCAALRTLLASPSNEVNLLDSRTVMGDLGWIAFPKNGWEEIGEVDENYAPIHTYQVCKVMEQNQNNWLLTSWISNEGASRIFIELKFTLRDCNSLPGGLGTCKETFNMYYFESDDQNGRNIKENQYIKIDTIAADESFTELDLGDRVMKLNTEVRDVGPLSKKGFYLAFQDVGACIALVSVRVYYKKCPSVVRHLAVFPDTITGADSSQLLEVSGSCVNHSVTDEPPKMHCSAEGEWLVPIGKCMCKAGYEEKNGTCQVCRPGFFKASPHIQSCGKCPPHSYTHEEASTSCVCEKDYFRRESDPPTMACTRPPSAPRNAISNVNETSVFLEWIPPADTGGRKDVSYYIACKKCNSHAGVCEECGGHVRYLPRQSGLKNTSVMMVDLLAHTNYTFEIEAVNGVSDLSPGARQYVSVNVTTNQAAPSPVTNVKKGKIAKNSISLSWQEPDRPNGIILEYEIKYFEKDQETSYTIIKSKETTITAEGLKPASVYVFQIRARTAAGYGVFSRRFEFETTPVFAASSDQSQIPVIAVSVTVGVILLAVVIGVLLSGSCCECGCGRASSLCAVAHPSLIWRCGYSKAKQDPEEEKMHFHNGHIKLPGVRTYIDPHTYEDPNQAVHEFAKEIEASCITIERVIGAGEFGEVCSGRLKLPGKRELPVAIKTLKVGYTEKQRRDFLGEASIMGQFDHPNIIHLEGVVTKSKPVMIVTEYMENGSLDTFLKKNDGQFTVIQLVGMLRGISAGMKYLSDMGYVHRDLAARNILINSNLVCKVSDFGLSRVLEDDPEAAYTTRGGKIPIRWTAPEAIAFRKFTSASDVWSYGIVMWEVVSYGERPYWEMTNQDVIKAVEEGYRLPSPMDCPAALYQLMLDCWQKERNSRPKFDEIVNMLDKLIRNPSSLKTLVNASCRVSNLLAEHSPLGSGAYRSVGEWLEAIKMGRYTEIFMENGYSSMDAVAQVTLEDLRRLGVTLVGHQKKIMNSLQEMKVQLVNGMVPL
Assay [5] has the same target. The settings on record: at 10 µM.
For assay [6], the target named is Ephrin type-A receptor 7 (Homo sapiens) (UniProt Q15375). The settings on record: at 1 µM.
Ephrin type-A receptor 7 (Homo sapiens), sequence (Q15375 28-998 limits assumed): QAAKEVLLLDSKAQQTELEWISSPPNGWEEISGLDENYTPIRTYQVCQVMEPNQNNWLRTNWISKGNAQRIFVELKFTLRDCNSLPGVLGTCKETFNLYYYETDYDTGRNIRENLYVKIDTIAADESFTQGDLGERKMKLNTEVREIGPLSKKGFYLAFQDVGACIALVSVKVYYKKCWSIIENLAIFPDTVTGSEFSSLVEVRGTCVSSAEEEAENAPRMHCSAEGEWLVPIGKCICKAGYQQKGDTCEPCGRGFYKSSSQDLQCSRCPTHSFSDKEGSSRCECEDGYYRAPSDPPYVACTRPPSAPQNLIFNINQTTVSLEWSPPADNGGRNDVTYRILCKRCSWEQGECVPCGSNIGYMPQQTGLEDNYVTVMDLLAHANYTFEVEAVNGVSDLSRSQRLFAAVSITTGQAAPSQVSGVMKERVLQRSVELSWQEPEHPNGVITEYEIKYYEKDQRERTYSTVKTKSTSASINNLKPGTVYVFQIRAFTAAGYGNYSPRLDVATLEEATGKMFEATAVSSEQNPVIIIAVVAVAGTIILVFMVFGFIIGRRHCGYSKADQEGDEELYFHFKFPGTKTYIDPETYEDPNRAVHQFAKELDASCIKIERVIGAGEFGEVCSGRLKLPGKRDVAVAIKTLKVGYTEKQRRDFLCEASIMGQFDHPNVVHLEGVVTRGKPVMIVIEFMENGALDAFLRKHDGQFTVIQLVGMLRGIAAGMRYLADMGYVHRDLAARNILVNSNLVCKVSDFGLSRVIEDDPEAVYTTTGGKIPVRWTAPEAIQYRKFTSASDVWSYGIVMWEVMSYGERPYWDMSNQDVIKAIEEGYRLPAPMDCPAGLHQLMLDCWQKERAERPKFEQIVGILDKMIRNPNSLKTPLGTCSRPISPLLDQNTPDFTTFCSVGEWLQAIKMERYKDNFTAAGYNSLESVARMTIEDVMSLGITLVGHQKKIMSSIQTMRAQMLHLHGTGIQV
Assay [7] shares this target. The settings on record: at 10 µM.
In assay [8] the target is T2, Ephrin type-A receptor 8 (Homo sapiens) (UniProt P29322).
T2 sequence (whole entry): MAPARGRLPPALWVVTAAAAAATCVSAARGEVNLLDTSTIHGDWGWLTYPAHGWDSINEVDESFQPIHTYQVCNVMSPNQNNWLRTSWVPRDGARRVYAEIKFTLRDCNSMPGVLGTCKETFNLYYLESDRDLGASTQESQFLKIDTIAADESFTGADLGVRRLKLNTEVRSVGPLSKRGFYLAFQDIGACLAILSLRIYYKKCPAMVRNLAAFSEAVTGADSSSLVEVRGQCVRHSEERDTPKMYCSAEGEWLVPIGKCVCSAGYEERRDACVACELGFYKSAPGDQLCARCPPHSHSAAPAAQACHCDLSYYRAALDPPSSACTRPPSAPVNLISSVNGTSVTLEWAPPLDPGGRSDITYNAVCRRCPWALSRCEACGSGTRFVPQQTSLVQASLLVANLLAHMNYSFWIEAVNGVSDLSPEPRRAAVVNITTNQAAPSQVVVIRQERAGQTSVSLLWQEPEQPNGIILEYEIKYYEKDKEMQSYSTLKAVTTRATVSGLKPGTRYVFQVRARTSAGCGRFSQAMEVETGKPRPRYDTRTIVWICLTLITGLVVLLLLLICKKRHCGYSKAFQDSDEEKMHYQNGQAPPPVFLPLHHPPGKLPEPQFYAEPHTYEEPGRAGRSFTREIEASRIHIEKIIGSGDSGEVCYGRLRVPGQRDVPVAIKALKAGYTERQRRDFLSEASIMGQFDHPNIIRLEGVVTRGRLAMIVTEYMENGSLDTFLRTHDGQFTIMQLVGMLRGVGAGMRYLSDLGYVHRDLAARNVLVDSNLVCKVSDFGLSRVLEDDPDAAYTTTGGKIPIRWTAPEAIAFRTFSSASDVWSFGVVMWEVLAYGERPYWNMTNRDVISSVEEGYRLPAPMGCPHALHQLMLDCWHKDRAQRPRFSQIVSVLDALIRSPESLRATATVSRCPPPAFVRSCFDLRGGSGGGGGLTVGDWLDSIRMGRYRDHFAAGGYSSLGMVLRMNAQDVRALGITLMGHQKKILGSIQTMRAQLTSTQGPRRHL
The settings on record: at 1 µM.

Assay [9] addresses T2, Ephrin type-A receptor 8 (Homo sapiens). The settings on record: at 10 µM.

Ephrin type-A receptor 4 (Homo sapiens), sequence (P54764 whole entry): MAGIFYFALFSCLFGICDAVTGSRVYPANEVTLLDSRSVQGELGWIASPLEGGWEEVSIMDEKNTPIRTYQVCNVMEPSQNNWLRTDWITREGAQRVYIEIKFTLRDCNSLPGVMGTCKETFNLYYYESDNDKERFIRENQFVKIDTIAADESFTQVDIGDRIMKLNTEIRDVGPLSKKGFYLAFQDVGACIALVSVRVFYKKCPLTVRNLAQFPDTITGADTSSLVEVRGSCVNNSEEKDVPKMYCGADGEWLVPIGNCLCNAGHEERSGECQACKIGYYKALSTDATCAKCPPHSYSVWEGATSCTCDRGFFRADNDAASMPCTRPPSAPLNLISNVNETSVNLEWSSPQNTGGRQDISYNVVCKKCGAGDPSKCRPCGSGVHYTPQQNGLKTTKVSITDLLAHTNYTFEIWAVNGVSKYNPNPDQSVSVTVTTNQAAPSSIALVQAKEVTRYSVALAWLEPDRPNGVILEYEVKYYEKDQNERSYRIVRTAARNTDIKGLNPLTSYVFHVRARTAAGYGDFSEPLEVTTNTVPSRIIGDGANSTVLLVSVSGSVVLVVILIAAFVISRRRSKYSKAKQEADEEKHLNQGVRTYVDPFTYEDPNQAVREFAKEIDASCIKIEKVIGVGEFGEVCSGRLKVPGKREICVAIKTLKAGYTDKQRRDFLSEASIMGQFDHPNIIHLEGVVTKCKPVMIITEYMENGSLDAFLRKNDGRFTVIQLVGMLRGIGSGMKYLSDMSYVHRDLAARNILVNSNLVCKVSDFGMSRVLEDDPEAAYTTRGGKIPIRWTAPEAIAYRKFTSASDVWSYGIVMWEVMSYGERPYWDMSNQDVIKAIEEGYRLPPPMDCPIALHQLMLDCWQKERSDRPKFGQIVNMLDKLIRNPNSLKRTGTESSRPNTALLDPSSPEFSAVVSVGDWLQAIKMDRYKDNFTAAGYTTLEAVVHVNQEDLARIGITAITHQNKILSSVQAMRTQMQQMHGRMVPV

Regarding `COc1cc2ncnc(N3CCN(C(=O)Nc4ccc(Oc5ccccc5)cc4)CC3)c2cc1OC`, the residual activity (commonly the signal under treatment as a percentage of the control signal) in [1] is 112%; in [2] it was 99%; in assay [3], 101%; in assay [4] it was 117%; in assay [5] it was 124%; in assay [6], 95%. The residual activity in assay [7] amounted to 93%; in assay [8], 87%; in [9], 99%.
